A selection: hits, their analogues and other compounds. The true share with any hit is near 17%.
ATXN2 expr inh – ATXN2 expression inhibition | 0.72% of 360,000 active | Potency, µM (doses to about 57 µM), inactives show top-dose activity change, negative = inhibition, hits mostly inhibitors | HEK-293 ATXN2-luciferase reporter, luminescence, 24 h; also: % is scaled to controls: 0 for no effect and ±100 for the full control effect; nearly all actives have a fitted effect of over 55% in size
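qHTS (up to 57 uM final) was run with 24 h compound exposure of reporter cells at 37 °C. Each well was multiplexed: SteadyGlo luminescence measured ATXN2-luciferase expression after a fluorogenic Gly-Phe-AFC viability readout (25 uM final).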
DT40 TDP1 CPT – growth inhibition of DT40 Tdp1-/-;hTDP1 cells with camptothecin (screen for TDP1 inhibitors); chicken DT40 Tdp1-/-;hTDP1 cells + 20 nM CPT, ATP luminescence, 48 h; Potency, µM (top dose mostly 46.2 µM), without a hit: at the highest dose activity change, negative = growth inhibition, usual class: inhibitors; 12% of 420,000 active; AID 686979; also: % is scaled to controls: 0 for no effect and ±100 for the full control effect; nearly all actives have a fitted effect of over 55% in size
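Chicken DT40 Tdp1-/- cells stably complemented with human TDP1 were seeded at 400 cells/well in medium containing 20 nM camptothecin, exposed to pin-transferred compounds, and grown at 37 °C for at least 48 hr. Viability was read as ATP luminescence.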
HepG2 viability – kills HepG2 cells in TGF-b inhibitor counter-screen. HepG2 CAGA-GFP viability, ATP luminescence, 18 h. Potency, µM (highest dose often 46.1 µM), inactives show at the top dose activity change, negative = cytotoxicity, usual class: cytotoxic. AID 588856. 0.76% of 410,000 active
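HepG2 CAGA-GFP cells (1000/well, DMEM with 1% FBS) received compound, then TGF-beta at 500 pg/mL final, and were incubated 18 hours at 37 degrees C. Viability was read by CellTiter-Glo luminescence. Media-only wells were set as complete cell-killing and DMSO as no toxicity.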
TGFb SMAD3 inh – TGF-b pathway inhibition | HepG2 CAGA-GFP TGF-b/SMAD3 reporter, GFP fluorescence, 18 h; TGF-beta stimulated, 500 pg/mL final | Potency, µM (top dose mostly 46.1 µM), without a hit: at the highest dose activity, negative = inhibition, hits mostly inhibitors | 1.2% of 410,000 active | AID 588855; also: % is scaled to controls: 0 for no effect and ±100 for the full control effect; nearly all actives have a fitted effect of over 65% in size
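Cell-based qHTS in HEPG2 carrying a CAGA-GFP Smad reporter; compounds added before 500 pg/mL final TGF-beta, 18 h incubation at 37 degrees C, GFP fluorescence quantified per cell by imaging cytometry.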
TDP1 cell noCPT – qHTS for Inhibitors of human tyrosyl-DNA phosphodiesterase 1 (TDP1): qHTS in cells in absence of CPT; AID 686978, 2013; 15% of 420,000 active; DT40 Tdp1-/- hTDP1 cells, no CPT, ATP luminescence, 48 h; Potency, µM (top dose mostly 46.2 µM), without a hit: at the top dose activity change, negative = growth inhibition, most hits filed as inhibitors; also: % is scaled to controls: 0 for no effect and ±100 for the full control effect; nearly all actives have a fitted effect of over 55% in size
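DT40 Tdp1-/-;hTDP1 cells, no CPT (DMSO vehicle only), 400 cells/well; compounds pin-transferred; ≥48 hr, 37 °C; CellTiter-Glo 30 min RT dark, luminescence read.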
S2 tox – reduces viability in counter-screen for ATXN expression inhibitors; S2 cells (HEK-293 line with an ATXN2-luciferase reporter) viability, CellTiter-Fluor protease fluorescence, 24 h; Potency, µM (series often up to 56.7 µM), usual class: cytotoxic; 0.49% of 400,000 active; also: nearly all actives have a fitted effect of over 40% in size
* hit, by the source's call; i = inactive; ? = inconclusive; . = not tested or not shown; ! = repeats disagree; [ ] = dose if it differs, or a comment. Calls follow the shape of the dose curve; as a rule, active = well fitted curve in the direction sought with a large enough effect; inconclusive = small, poorly fitted or top-dose-only effect, or another doubt; inactive = no such curve, though single readings can be large; an effect the other way counts as inactive or inconclusive. Potency is read from the fitted curve at half-maximal effect.

SMILES | ATXN2 expr inh | DT40 TDP1 CPT | HepG2 viability | TGFb SMAD3 inh | TDP1 cell noCPT | S2 tox
O=c1c2ccccc2cnn1Cc1ccc(Cl)c(Cl)c1 | -16% | -6% | -22% | -1% | ? | i
CCOC(=O)N1CCN(S(=O)(=O)c2ccc(C(=O)Nc3ccc4c(c3)C(=O)NC4=O)cc2)CC1 | -12% | -16% | 0% | ? | -9% | ?
COc1cccc(CCNC(=O)Cn2c(-c3cccs3)cc3ccccc32)c1 | -11% | 21µM* | -38% | ? | ? | ?
Cc1ccc(-n2nnnc2-c2cccc(C)c2)cc1 | 31% | -1% | 5% | 18% | -9% | i
O=C1c2ccccc2N2C(=O)c3ccccc3[C@H]2N1c1ccccc1 | -23% | 16µM* | 1% | 4% | 18µM* | i
COc1ccc(C)c2sc(N(Cc3cccnc3)C(=O)C3CCCCC3)nc12 | . | 18µM* | -23% | -9% | 15µM* | .
CCOc1ccc(Cc2cc([C@@H]3O[C@H](CO)[C@@H](O)[C@H](O)[C@@H]3O)ccc2Cl)cc1 | 0% | . | . | . | . | .
O=C(Nc1ccc(OC(F)(F)F)cc1)c1ccc2nc[nH]c2c1 | . | -24% | -24% | -5% | ? | i
CC1CC(C)CN(c2nc3c(c(=O)n(C)c(=O)n3C)n2CCSc2nc3ccccc3o2)C1 (stereo not given) | 1% | 18µM* | -21% | -20% | 15µM* | i
CC(C)(C)OC(=O)NC(Cc1ccccc1)C(=O)O (stereo not given) | 6% | 5% | -21% | -1% | 6% | i
O=C(CN(c1ccccc1)S(=O)(=O)c1ccccc1)NCCSc1ccccn1 | -30% | 1% | 6% | 3% | -3% | i
COc1ccc(CC(=O)N(C)Cc2ccc(Cl)cc2)cc1S(=O)(=O)N1CCOCC1 | -4% | ? | -1% | 14% | ? | i
COC(=O)[C@@H](c1ccccc1)N(C)S(=O)(=O)c1cccc(S(=O)(=O)N(C)[C@@H](C(=O)OC)c2ccccc2)c1 | -13% | 5.8µM* | -13% | -3% | 3.7µM* | i
CCOc1ccc(C(=O)n2cc(C(=O)OC)c3ccccc32)cc1OCC | 12% | ? | 17% | -1% | ? | i
CN(C)c1ccc(CN(Cc2ccco2)C(=O)COc2ccc(F)cc2)cc1 | . | ? | -13% | . | 10µM* | .
CCCOc1ncnc2c1[nH]c1ccccc12 | -9% | 23µM* | -33% | -25% | 21µM* | i
COc1ccc(S(=O)(=O)N(C(=O)c2ccncc2)c2ccc3oc(C)c(C(C)=O)c3c2)cc1 | . | 3.7µM* | -25% | ? | 2.3µM* | .
Cc1cc([N+](=O)[O-])nn1CC(=O)N/N=C/c1ccccc1O | . | 8.2µM* | -6% | -2% | 18µM* | ?
NC(Cc1ccc(Cl)cc1)c1csc(NC(=O)Nc2ccccc2)n1 (stereo not given) | ? | 13µM* | 16µM* | 16µM* | 15µM* | ?
COc1cccc(C(=O)CN2C3=NCCCN3c3ccccc32)c1 | ? | 21µM* | -22% | 11% | 21µM* | i
Cc1ccc(OCCCC(=O)Nc2ccc(N3CCOCC3)cc2)c(C)c1 | 0% | 7% | -3% | 10% | 3% | i
O=S1(=O)N[C@@H](Cc2ccccc2)COc2cccc(N3CCN(Cc4ccccc4F)CC3)c21 | ? | ? | . | . | 18µM* | 28µM*
CCOC(=O)N1CCN(C(=O)C2CCCN(Cc3nc(-c4ccc(Cl)cc4)oc3C)C2)CC1 (stereo not given) | ? | 9.2µM* | -29% | ? | 5.8µM* | ?
CC1CCN(C(=O)C2CCN(S(=O)(=O)c3cc(Cl)ccc3Cl)CC2)CC1 | -3% | ? | -3% | -13% | 21µM* | i
COc1ccc(CNC(=O)c2cnn3c(C)c(Cc4c(F)cccc4Cl)c(C)nc23)cc1 | -17% | 12µM* | -20% | -3% | 21µM* | i
SMILES | ATXN2 expr inh | DT40 TDP1 CPT | HepG2 viability | TGFb SMAD3 inh | TDP1 cell noCPT | S2 tox
CCc1ccccc1NC(=S)N1CCCCCC1 | -8% | ? | -1% | -7% | ? | i
CCOC(=O)c1c(C)oc2ccc(N(C(=O)c3ccncc3)S(=O)(=O)c3ccc(F)cc3)cc12 | -38% | . | 1% | -4% | . | i
N[C@H]1CN(c2c(F)cc3c(=O)c(C(=O)O)cn(C4C[C@@H]4F)c3c2Cl)CC12CC2 (stereo not given in full) | -1% | . | . | . | . | i
Cc1ccccc1N/C(=C(/C(Cl)=C(Cl)Cl)[N+](=O)[O-])n1nnc2ccccc21 | 8% | 16µM* | -13% | -2% | ? | i
O=C(Nc1cc(F)ccc1F)C1CCN(C(=O)c2cnn(-c3ccccc3)c2-n2cccc2)CC1 | -10% | ? | -24% | ? | 26µM* | ?
COc1ccc(-c2nc3ccc(C)cn3c2CC2CCCCC2)cc1OC | -6% | 18µM* | -52% | ? | 18µM* | ?
Cc1noc(C)c1NC(=O)N(C)C[C@H]1Oc2ccc(NC(=O)CCC(F)(F)F)cc2C(=O)N([C@H](C)CO)C[C@@H]1C | -6% | 4% | 18% | 2% | -11% | i
Cc1ccc(CCNC(=O)CCn2nc(-c3ccc(C)cc3)ccc2=O)cc1 | . | 23µM* | -14% | -13% | ? | .
CCCc1cnc2c(c1SCC(=O)N1CCC(C)CC1)c(=O)n(C)c(=O)n2C | -33% | 16µM* | -28% | -28% | 21µM* | ?
CCCOc1ccc(CNC(=O)C2CCN(c3nc4ccccc4nc3C(F)(F)F)CC2)cc1 | 7% | ? | -1% | ? | ? | i
CCOC(=O)C1=NOC2(C1)C(=O)Nc1ccc(OC)cc12 (stereo not given) | -11% | -13% | . | . | -12% | i
Cc1cccc(N2CCN(C(=O)Cn3ncc4c3-c3cc(C)ccc3OC4)CC2C)c1 (stereo not given) | ? | 23µM* | -30% | ? | 23µM* | .
CCOC(=O)N1CCN(S(=O)(=O)c2ccc(C)cc2)CC1 | -1% | -7% | 12% | ? | -15% | i
CCCOc1ccc2cc(-c3ccccn3)c(=O)oc2c1 | 3.5µM* | ? | -61% | -18% | 16µM* | i
C=CCC[C@H](CCCCC)OC(=O)/C=C/[C@@H](O)[C@H](O)C[C@H](O)CC=C | -18% | ? | . | . | ? | ?
CCOC(=O)c1c(CSC(=N)N)n(C)c2cc(Br)c(OC(C)=O)cc12 | ? | 16µM* | 35% | -25% | 16µM* | .

Screening data deposited in PubChem BioAssay by National Center for Advancing Translational Sciences (NCATS).
